# Measured values from the supplement of paper PMC9262897, “Low-cost anti-mycobacterial drug discovery using engineered E. coli” (Nature Communications, 2022).
# Structures can show the parent of a compound that is named as a salt. ± gives the standard deviation of the averaged measurements.
# Test system: E. coli TESEC Mtb DapB
# Assay: growth (OD600 after 10 h); higher = more growth (less inhibition)
# Details: arabinose induction (level): Low; compound 0.1 mM; raw OD600 reference: median of DMSO wells 0.227, cell-free background 0.041
# Experimental: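 TESEC E. coli strains in which the native enzyme is deleted and replaced by arabinose-inducible Mtb Asd, DapB, CysH or TrpD, each grown in its selective medium. Strains were screened against the Prestwick library at 0.1 mM and 1% DMSO in 384-well format at low and high arabinose induction. Growth is read as OD600 after 10 h in triplicate.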
row,SMILES,growth
1,O=C1c2ccccc2C(=O)C1c1ccccc1 [Phenindione],0.227 ± 0.017
2,CC(C)NC(=N)NC(=N)Nc1ccc(Cl)cc1 [Proguanil hydrochloride],0.244 ± 0.016
3,Cc1[nH]cnc1CN1CCc2c(c3ccccc3n2C)C1=O [Alosetron hydrochloride],0.262 ± 0.041
4,O=c1cc(-c2ccc(O)c(O)c2)oc2cc(O)cc(O)c12 [Luteolin],0.0607 ± 0.002
5,O=C1OC(CN2CCOCC2)CN1/N=C/c1ccc([N+](=O)[O-])o1 (centres undefined) [Furaltadone hydrochloride],0.0529 ± 0.00068
6,O=C(c1ccc(OCCN2CCCCC2)cc1)c1c(-c2ccc(O)cc2)sc2cc(O)ccc12 [Raloxifene hydrochloride],0.0509 ± 0.0031
7,CNS(=O)(=O)Cc1ccc2[nH]cc(CCN(C)C)c2c1 [Sumatriptan succinate],0.221 ± 0.028
8,Cc1ccc(C)c(OCCCC(C)(C)C(=O)O)c1 [Gemfibrozil],0.195 ± 0.055
9,O=C(NCC(O)CO)c1c(I)c(C(=O)NCC(O)CO)c(I)c(N(CCO)C(=O)CO)c1I (centres undefined) [Ioversol],0.256 ± 0.028
10,CN(C)CCOC(c1ccc(Cl)cc1)c1ccccn1 (centres undefined) [Carbinoxamine maleate salt],0.23 ± 0.016
11,C=CCSCC1Nc2cc(Cl)c(S(N)(=O)=O)cc2S(=O)(=O)N1 (centres undefined) [Althiazide],0.242 ± 0.018
12,CC(=O)OCC(=O)[C@@]1(O)[C@H](C)C[C@H]2[C@@H]3CCC4=CC(=O)C=C[C@]4(C)[C@@]3(F)[C@@H](O)C[C@@]21C [Dexamethasone acetate],0.233 ± 0.03
13,CC(C)(C)NCC(O)c1ccc(O)c(CO)c1 (centres undefined) [Salbutamol],0.233 ± 0.028
14,"CC(C)NCC(O)c1cc(O)cc(O)c1 (centres undefined) [Metaproterenol sulfate, orciprenaline sulfate]",0.183 ± 0.015
15,CN(CCOc1ccc(NS(C)(=O)=O)cc1)CCc1ccc(NS(C)(=O)=O)cc1 [Dofetilide],0.241 ± 0.032
16,N=c1nc(N2CCCCC2)cc(N)n1O [Minoxidil],0.209 ± 0.019
17,Clc1ccccc1C(c1ccccc1)(c1ccccc1)n1ccnc1 [Clotrimazole],0.0488 ± 0.0015
18,CC(=O)Oc1ccccc1C(=O)Nc1ncc([N+](=O)[O-])s1 [Nitazoxanide],0.0559 ± 0.0026
19,CCOc1ccccc1OC(c1ccccc1)C1CNCCO1 (centres undefined) [Reboxetine mesylate],0.183 ± 0.021
20,NC(=O)c1cc[n+](CC2=C(C(=O)[O-])N3C(=O)[C@@H](NC(=O)[C@@H](c4ccccc4)S(=O)(=O)O)[C@H]3SC2)cc1 [Cefsulodin sodium salt],0.245 ± 0.015
21,CC(C)(C)NC(=O)[C@@H]1C[C@@H]2CCCC[C@@H]2CN1C[C@@H](O)[C@H](Cc1ccccc1)NC(=O)[C@H](CC(N)=O)NC(=O)c1ccc2ccccc2n1 [Saquinavir mesylate],0.0578 ± 0.0085
22,CCCCOC(=O)c1ccc(O)cc1 [Butylparaben],0.2066 ± 0.00083
23,Cc1cn[nH]c1 [Fomepizole],0.215 ± 0.0091
24,NC1CCN(c2nc3c(cc2F)c(=O)c(C(=O)O)cn3-c2ccc(F)cc2F)C1 (centres undefined) [Tosufloxacin hydrochloride],0.0526 ± 0.0037
25,CN(C)CCN1C(=O)c2ccccc2N(C)c2ccccc21 [Dibenzepine hydrochloride],0.187 ± 0.0044
26,Nc1nc(NC2CC2)c2ncn([C@H]3C=C[C@@H](CO)C3)c2n1 [Abacavir Sulfate],0.212 ± 0.038
27,O=C(NCCN1CCOCC1)c1ccc(Cl)cc1 [Moclobemide],0.217 ± 0.025
28,CC(C)C[C@H](NC(=O)[C@@H](O)[C@H](N)Cc1ccccc1)C(=O)O [Ubenimex],0.229 ± 0.015
29,CC(C(=O)O)c1ccc(-c2ccccc2)c(F)c1 (centres undefined) [Flurbiprofen],0.188 ± 0.023

# Test system: E. coli TESEC Alr+ wild-type control
# Assay: as above
# Details: compound 0.1 mM; raw OD600 reference: median of DMSO wells 0.49, cell-free background 0.052
# Experimental: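 TESEC Mtb Alr E. coli (ΔaraC ΔtolC ΔentC Δalr ΔdadX, arabinose-inducible Mtb Alr) or the Alr+ wild-type control strain, grown in defined M9-fructose medium without D-alanine in 96-well plates with Prestwick library compounds at 0.1 mM and 1% DMSO. Low Alr induction is 0.1 µM arabinose and high induction is 10 mM arabinose.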
row,SMILES,growth
1,CC1(C)O[C@@H]2C[C@H]3[C@@H]4C[C@H](F)C5=CC(=O)C=C[C@]5(C)[C@@]4(F)[C@@H](O)C[C@]3(C)[C@]2(C(=O)CO)O1 [Fluocinolone acetonide],0.591 ± 0.015
2,O=C1CC[C@@H](C(=O)N2CSC[C@H]2C(=O)O)N1 [Pidotimod],0.536 ± 0.1
3,Cc1cc(NS(=O)(=O)c2ccc(N)cc2)no1 [Sulfamethoxazole],0.45 ± 0.031
4,"CN(Cc1cnc2nc(N)nc(N)c2n1)c1ccc(C(=O)N[C@@H](CCC(=O)O)C(=O)O)cc1 (racemic) [Amethopterin (R,S)]",0.0999 ± 0.0032
5,CN(C)CCCN1c2ccccc2CCc2ccc(Cl)cc21 [Clomipramine hydrochloride],0.202 ± 0.26
6,CN1CCN2c3ccccc3Cc3ccccc3C2C1 (centres undefined) [Mianserine hydrochloride],0.4446 ± 0.0027
7,CCCN(CCC)C(=O)C(CCC(=O)O)NC(=O)c1ccccc1 (centres undefined) [Proglumide],0.477 ± 0.079
8,CCCCOc1ccc(CC(=O)NO)cc1 [Bufexamac],0.437 ± 0.031
9,CC(C)CC(=O)N[C@H](C(=O)N[C@H](C(=O)N[C@@H](CC(C)C)[C@@H](O)CC(=O)N[C@@H](C)C(=O)N[C@@H](CC(C)C)[C@@H](O)CC(=O)O)C(C)C)C(C)C [Pepstatin A],0.468 ± 0.053
10,CO[C@@]1(NC(=O)C2SC(=C(C(N)=O)C(=O)O)S2)C(=O)N2C(C(=O)O)=C(CSc3nnnn3C)CS[C@@H]21 (some centres undefined) [Cefotetan],0.0443 ± 0.00044
11,CC[N+](CC)(CC)CCC(O)(c1ccccc1)C1CCCCC1 (centres undefined) [Tridihexethyl chloride],0.437 ± 0.045
12,O=C1c2ccccc2C(=O)C1c1ccccc1 [Phenindione],0.488 ± 0.05
13,CC(C)NC(=N)NC(=N)Nc1ccc(Cl)cc1 [Proguanil hydrochloride],0.475 ± 0.012
14,Cc1[nH]cnc1CN1CCc2c(c3ccccc3n2C)C1=O [Alosetron hydrochloride],0.563 ± 0.075
15,O=c1cc(-c2ccc(O)c(O)c2)oc2cc(O)cc(O)c12 [Luteolin],0.174 ± 0.18
16,O=C1OC(CN2CCOCC2)CN1/N=C/c1ccc([N+](=O)[O-])o1 (centres undefined) [Furaltadone hydrochloride],0.05647 ± 0.00045
17,O=C(c1ccc(OCCN2CCCCC2)cc1)c1c(-c2ccc(O)cc2)sc2cc(O)ccc12 [Raloxifene hydrochloride],0.04917 ± 0.00038
18,CNS(=O)(=O)Cc1ccc2[nH]cc(CCN(C)C)c2c1 [Sumatriptan succinate],0.441 ± 0.017
19,Cc1ccc(C)c(OCCCC(C)(C)C(=O)O)c1 [Gemfibrozil],0.41 ± 0.018
20,O=C(NCC(O)CO)c1c(I)c(C(=O)NCC(O)CO)c(I)c(N(CCO)C(=O)CO)c1I (centres undefined) [Ioversol],0.452 ± 0.008

row,SMILES,growth
1,CN(C)CCOC(c1ccc(Cl)cc1)c1ccccn1 (centres undefined) [Carbinoxamine maleate salt],0.438 ± 0.022
2,C=CCSCC1Nc2cc(Cl)c(S(N)(=O)=O)cc2S(=O)(=O)N1 (centres undefined) [Althiazide],0.444 ± 0.049
3,CC(=O)OCC(=O)[C@@]1(O)[C@H](C)C[C@H]2[C@@H]3CCC4=CC(=O)C=C[C@]4(C)[C@@]3(F)[C@@H](O)C[C@@]21C [Dexamethasone acetate],0.477 ± 0.033
4,CC(C)(C)NCC(O)c1ccc(O)c(CO)c1 (centres undefined) [Salbutamol],0.528 ± 0.092
5,"CC(C)NCC(O)c1cc(O)cc(O)c1 (centres undefined) [Metaproterenol sulfate, orciprenaline sulfate]",0.635 ± 0.09
6,CN(CCOc1ccc(NS(C)(=O)=O)cc1)CCc1ccc(NS(C)(=O)=O)cc1 [Dofetilide],0.589 ± 0.053
7,N=c1nc(N2CCCCC2)cc(N)n1O [Minoxidil],0.45 ± 0.038
8,Clc1ccccc1C(c1ccccc1)(c1ccccc1)n1ccnc1 [Clotrimazole],0.0507 ± 0.0011
9,CC(=O)Oc1ccccc1C(=O)Nc1ncc([N+](=O)[O-])s1 [Nitazoxanide],0.0524 ± 0.0014
10,CCOc1ccccc1OC(c1ccccc1)C1CNCCO1 (centres undefined) [Reboxetine mesylate],0.542 ± 0.061
11,NC(=O)c1cc[n+](CC2=C(C(=O)[O-])N3C(=O)[C@@H](NC(=O)[C@@H](c4ccccc4)S(=O)(=O)O)[C@H]3SC2)cc1 [Cefsulodin sodium salt],0.636 ± 0.015
12,CC(C)(C)NC(=O)[C@@H]1C[C@@H]2CCCC[C@@H]2CN1C[C@@H](O)[C@H](Cc1ccccc1)NC(=O)[C@H](CC(N)=O)NC(=O)c1ccc2ccccc2n1 [Saquinavir mesylate],0.0807 ± 0.0042
13,CCCCOC(=O)c1ccc(O)cc1 [Butylparaben],0.399 ± 0.014
14,Cc1cn[nH]c1 [Fomepizole],0.554 ± 0.016
15,NC1CCN(c2nc3c(cc2F)c(=O)c(C(=O)O)cn3-c2ccc(F)cc2F)C1 (centres undefined) [Tosufloxacin hydrochloride],0.0604 ± 0.0041
16,CN(C)CCN1C(=O)c2ccccc2N(C)c2ccccc21 [Dibenzepine hydrochloride],0.608 ± 0.13
17,Nc1nc(NC2CC2)c2ncn([C@H]3C=C[C@@H](CO)C3)c2n1 [Abacavir Sulfate],0.612 ± 0.095
18,O=C(NCCN1CCOCC1)c1ccc(Cl)cc1 [Moclobemide],0.615 ± 0.038
19,CC(C)C[C@H](NC(=O)[C@@H](O)[C@H](N)Cc1ccccc1)C(=O)O [Ubenimex],0.528 ± 0.089
20,CC(C(=O)O)c1ccc(-c2ccccc2)c(F)c1 (centres undefined) [Flurbiprofen],0.486 ± 0.025
